High-throughput results as filed in PubChem.
Rows were chosen to be rich in hits. Some 2.4% of all compounds tested hit in one or more screens of this group.
POLI inh: blocks human DNA polymerase iota activity | actives 1% (n = 390,000) | Pol iota fluorescent replication assay, 10 min | Potency, µM (doses to about 115 µM), usual class: inhibitors
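Pol iota at 10 nM preincubated 15 min with compounds at room temperature; reaction started with fluorescent substrate, 50 nM final. Fluorescence read kinetically at 0 and 10 min; buffer-only wells as negative control.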
Pol kappa inh-1: inhibitors of human DNA polymerase kappa | Q9UBT6 | purified Pol kappa, fluorescent DNA synthesis assay, 10 min | Potency, µM (series often up to 107 µM), actives largely listed as inhibitors | actives 0.53% (n = 400,000) | AID 588579
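10 nM Pol kappa was preincubated with compounds for 15 min at room temperature. Reaction started with 50 nM (final) substrate. Fluorescence read kinetically at 0 and 10 min.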
WRN inhibitor: inhibitors of human WRN helicase | Q14191 | WRN helicase unwinding, fluorescent forked duplex, kinetic | Potency, µM (top dose mostly 114 µM), hits mostly inhibitors | actives 0.46% (n = 360,000) | AID 651768; note: nearly all actives have a fitted effect of over 55% in size
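WRN at 20 nM final preincubated with compound 15 min at room temperature; reaction started with 100 nM fluorophore/quencher forked duplex oligonucleotide and 2 mM ATP final. Unwinding followed kinetically by red fluorescence (ex 525, em 598 nm).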
Pol eta inh-1: DNA polymerase eta (human) inhibition | Q9Y253 | recombinant Pol eta, fluorescent DNA replication assay | Potency, µM (top dose mostly 114 µM), usual class: inhibitors | actives 1.2% (n = 390,000) | AID 588591
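Pol eta (10 nM) was preincubated with compounds for 15 min at room temperature, after which fluorescent replication substrate (50 nM final) was added to start the reaction. Fluorescence was read kinetically at 0 and 10 min.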
POLB inh: DNA polymerase beta (human) inhibition; P06746; Pol beta primer extension/strand displacement, fluorescence kinetic; Potency, µM (doses to about 114 µM), most hits filed as inhibitors; actives 1.3% (n = 340,000); AID 485314
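Pol beta (10 nM) was preincubated with compound for 15 min at room temperature. The reaction was then started with 50 nM substrate and read immediately and after a further 10 min at room temperature.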
FEN1 inhibitor: blocks human flap endonuclease 1; Recombinant FEN1 flap cleavage, fluorescence, 15 min; Potency, µM (doses to about 114 µM), most hits filed as inhibitors; actives 0.35% (n = 390,000); AID 588795; note: nearly all actives have a fitted effect of over 65% in size
Target sequence (P39748 whole entry, looked up): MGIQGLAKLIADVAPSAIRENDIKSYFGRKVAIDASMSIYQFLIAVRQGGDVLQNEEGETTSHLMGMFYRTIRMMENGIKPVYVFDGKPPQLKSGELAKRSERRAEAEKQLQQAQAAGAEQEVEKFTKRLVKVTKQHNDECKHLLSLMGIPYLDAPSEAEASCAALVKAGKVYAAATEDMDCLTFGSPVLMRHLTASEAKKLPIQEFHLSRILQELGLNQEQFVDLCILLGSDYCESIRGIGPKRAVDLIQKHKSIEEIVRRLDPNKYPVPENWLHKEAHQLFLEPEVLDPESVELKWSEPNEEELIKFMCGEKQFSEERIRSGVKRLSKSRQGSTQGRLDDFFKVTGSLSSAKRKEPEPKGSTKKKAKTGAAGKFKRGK
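Quantitative HTS format: each compound was titrated, incubated with 10 nM nuclease for 15 min at room temperature, then challenged with flap substrate at 50 nM final. Signal change over 15 min gave concentration–effect curves.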
GALK confirm: confirmation of human galactokinase (GALK) inhibitors; shares compounds with Pol eta inh-1; purified GALK, Kinase-Glo ATP depletion luminescence; Potency, µM (titrated, usually from 115 µM), most hits filed as inhibitors; actives 70% (n = 150)
Target sequence (P51570 whole entry, looked up): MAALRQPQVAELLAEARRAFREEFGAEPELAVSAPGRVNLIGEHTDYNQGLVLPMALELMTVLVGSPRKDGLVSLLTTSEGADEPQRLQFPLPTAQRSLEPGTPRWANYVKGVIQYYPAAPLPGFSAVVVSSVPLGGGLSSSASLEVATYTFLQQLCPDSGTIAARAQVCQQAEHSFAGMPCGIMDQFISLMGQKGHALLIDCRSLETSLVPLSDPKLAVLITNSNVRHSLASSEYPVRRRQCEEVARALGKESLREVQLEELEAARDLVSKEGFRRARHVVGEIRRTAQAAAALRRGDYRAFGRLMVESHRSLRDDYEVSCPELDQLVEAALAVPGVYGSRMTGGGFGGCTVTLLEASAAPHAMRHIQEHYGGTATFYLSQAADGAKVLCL
Redox cycling: redox cycling activity in phenol red-HRP assay; shares compounds with Pol eta inh-1; Phenol red-HRP H2O2 redox cycling, absorbance 600 nm; Potency, µM (top dose mostly 115 µM), hits mostly inhibitors; actives 40% (n = 150)
HEK293 tox: HEK-293 cytotoxicity, GALK inhibitor secondary. shares compounds with Pol eta inh-1. HEK-293 viability, ATP luminescence (CellTiter-Glo), 24/48 h. Potency, µM (top dose mostly 46.1 µM), actives largely listed as inhibitors. actives 10% (n = 170). AID 2547
Pol kappa inh-2: Pol kappa (human) inhibition, cherry-pick confirmation. shares compounds with Pol eta inh-1. purified Pol-kappa, fluorescent strand-displacement substrate. Potency, µM, actives largely listed as inhibitors. actives 76% (n = 920). AID 720501
Pol eta inh-2: confirmation of human DNA polymerase eta inhibitors. shares compounds with Pol eta inh-1. Pol eta primer extension, TAMRA/BHQ fluorescence, 10 min. Potency, µM, hits mostly inhibitors. actives 64% (n = 2,600). AID 720502
Large screens that a line does not name were inactive (follow-up assays come after a bar, where shown). Calls come from the whole dose curve; as a rule, active = well fitted curve in the direction sought with a large enough effect; inconclusive = small, poorly fitted or top-dose-only effect, or another doubt; inactive = no such curve, though single readings can be large; an effect the other way counts as inactive or inconclusive.

Cc1ccc([C@H]2C(C(=O)O)=CC[C@@H](c3ccc(C(C)C)cc3)N2S(=O)(=O)c2ccc(C)cc2)cc1	POLI inh inconclusive, Pol eta inh-1 inconclusive (no result: POLB inh)
CC(C)c1ccc(NS(=O)(=O)c2ccc3[nH]cc(C(=O)NC4CCCCC4)c(=O)c3c2)cc1	POLI inh inconclusive, Pol kappa inh-1 inconclusive, Pol eta inh-1 35.5µM, POLB inh 25.1µM (no result: WRN inhibitor) | Pol kappa inh-2 18.9 | Pol eta inh-2 75.7
O=C(Nc1nnc(SCCC2OCCO2)s1)C1CC(=O)N(c2ccccc2)C1 (stereo not drawn)	POLI inh inconclusive, Pol eta inh-1 inconclusive, POLB inh inconclusive
CCOc1ccccc1NC(=O)CCS(=O)(=O)c1ccc(Br)cc1	POLI inh 18µM, Pol kappa inh-1 inconclusive, WRN inhibitor 50µM, Pol eta inh-1 18µM, POLB inh 10µM | Pol eta inh-2 24
Oc1c(Br)cc(Br)c(/C=N/n2c(-c3ccccc3)n[nH]c2=S)c1Br	POLI inh 28µM, Pol kappa inh-1 inconclusive, WRN inhibitor inconclusive, Pol eta inh-1 35µM, POLB inh inconclusive, FEN1 inhibitor inconclusive | Pol kappa inh-2 inconclusive | Pol eta inh-2 inconclusive
O=C(NN1C(=O)C2CC=C(Cl)CC2C1=O)c1ccncc1 (stereo not drawn)	POLI inh 39.8µM, Pol kappa inh-1 50.1µM, WRN inhibitor inconclusive, Pol eta inh-1 10µM, POLB inh 3.16µM | Pol eta inh-2 60.1
CCOc1ccc(C(=O)Nc2cccc(C(=O)O)c2)cc1Cl	none
Cc1ccc(S(=O)(=O)/N=C2/NC(=O)/C(=C/c3ccc(Br)o3)S2)cc1	POLI inh inconclusive, Pol kappa inh-1 inconclusive, WRN inhibitor inconclusive, Pol eta inh-1 22µM, POLB inh inconclusive | Pol eta inh-2 inconclusive
CCOC(=O)c1c(NS(=O)(=O)c2ccc(Br)cc2)sc2c1CCC2	POLI inh 11µM, Pol kappa inh-1 79µM, WRN inhibitor inconclusive, Pol eta inh-1 20µM (no result: POLB inh) | Pol eta inh-2 inconclusive
O=C(COc1ccccc1)N/N=C/c1sc(=O)n(Cc2cccc(C(=O)O)c2)c1Cl	POLI inh inconclusive, Pol eta inh-1 22.4µM | Pol eta inh-2 33.8
Cc1ccc(NC(=O)c2ccc(CN3CC(=O)N4CCCCC4C3=O)cc2)cc1C (stereo not drawn)	none (no result: WRN inhibitor)
O=C1C=C(c2ccc3cc[nH]c3c2)C[C@@H](c2ccc3c(c2)OCO3)C1	POLI inh 14.1µM, Pol kappa inh-1 79.4µM, WRN inhibitor inconclusive, Pol eta inh-1 22.4µM, FEN1 inhibitor inconclusive (no result: POLB inh) | Pol eta inh-2 75.7
Cc1ccc(CCNC(=O)c2c[nH]c3ccc(S(=O)(=O)Nc4ccc(C)cc4C)cc3c2=O)cc1	POLI inh inconclusive, Pol eta inh-1 50µM, POLB inh inconclusive (no result: WRN inhibitor) | Pol eta inh-2 inconclusive
CC1(C)CC(=O)C2=C(C1)NC(Nc1nc3ccccc3o1)=NC2c1cccc(Cl)c1 (stereo not drawn)	none (no result: POLI inh, Pol kappa inh-1, WRN inhibitor, Pol eta inh-1, POLB inh, FEN1 inhibitor) | HEK293 tox inconclusive
Cc1ccc(S(=O)(=O)/N=C2/NC(=O)/C(=C\c3cc(Br)cc(Br)c3O)S2)cc1	POLI inh inconclusive, WRN inhibitor 20µM, Pol eta inh-1 22µM, POLB inh inconclusive, FEN1 inhibitor 28µM | GALK confirm 24µM | Redox cycling inactive | HEK293 tox inactive
CC1(C)Cc2c(C#N)c(N)sc(=S)c2CS1	POLI inh inconclusive, WRN inhibitor inconclusive, Pol eta inh-1 inconclusive
Cc1ccccc1Nc1nc(N)nc(COC(=O)c2ccccc2)n1	none
COc1c(O)cc2c(c1O)[C@@H]1O[C@H](CO)[C@@H](O)[C@H](O)[C@H]1OC2=O	none
O=S(=O)(Nc1nc2n(n1)C(c1ccccc1)C=C(c1ccc(Cl)cc1)N2)c1ccccc1 (stereo not drawn)	Pol eta inh-1 89µM (no result: WRN inhibitor) | Pol kappa inh-2 67 | Pol eta inh-2 inconclusive
CC1OC2(C)OC(=N)C1(C#N)C(C#N)(C#N)C2c1ccccc1 (stereo not drawn)	Pol eta inh-1 inconclusive
Cc1ccc(C2C(/C=C3/SC(=S)NC3=O)=C(c3cccs3)Oc3ccccc32)cc1 (stereo not drawn)	POLI inh inconclusive, Pol kappa inh-1 inconclusive, WRN inhibitor 79µM, Pol eta inh-1 71µM, POLB inh 32µM, FEN1 inhibitor inconclusive | Pol kappa inh-2 inconclusive | Pol eta inh-2 inconclusive
Cc1cccc(C)c1NC(=O)Cn1cc(S(=O)(=O)Cc2ccc(F)cc2)c2ccccc21	POLI inh inconclusive, Pol kappa inh-1 inconclusive, Pol eta inh-1 inconclusive, POLB inh 28µM (no result: WRN inhibitor) | Pol kappa inh-2 inconclusive | Pol eta inh-2 inconclusive
COc1ccc(-c2nc3ccc(C4=C(C)CC(=O)NN4)cc3[nH]2)cc1	none (no result: POLI inh, WRN inhibitor, Pol eta inh-1, POLB inh, FEN1 inhibitor)
Cc1ccc2oc(-c3ccc(C)c(NC(=O)COc4ccc(Cl)cc4C)c3)nc2c1	POLI inh inconclusive (no result: WRN inhibitor, Pol eta inh-1, POLB inh)
CCOc1ccc(CCNC(=O)CCCn2nc(C)c3sc4ccccc4c3c2=O)cc1	none (no result: WRN inhibitor)
Fc1ccc(Nc2nc3nonc3nc2Nc2cccc(C(F)(F)F)c2)cc1	FEN1 inhibitor inconclusive (no result: WRN inhibitor)
N#C/C(=C\c1coc2ccc(O)cc2c1=O)C(=O)Nc1nc2ccccc2s1	POLI inh inconclusive, Pol kappa inh-1 2.8µM, WRN inhibitor 56µM, Pol eta inh-1 3.5µM, POLB inh inconclusive, FEN1 inhibitor inconclusive | GALK confirm 33µM | Redox cycling inactive | HEK293 tox inconclusive
Cc1c(C#N)c(O)[nH]c(=O)c1N=Nc1ccc(S(N)(=O)=O)cc1	POLI inh inconclusive, WRN inhibitor inconclusive, Pol eta inh-1 25µM | Pol kappa inh-2 inconclusive | Pol eta inh-2 85
c1cncc(-c2cc(-n3ccnc3)ncn2)c1	none (no result: POLI inh, WRN inhibitor, Pol eta inh-1, POLB inh, FEN1 inhibitor)
O=C(CSc1nc2ccccc2c(=O)n1-c1ccccc1)NC(=O)CN1CCCC1=O	POLI inh inconclusive, Pol kappa inh-1 inconclusive, Pol eta inh-1 45µM, POLB inh 13µM | Pol eta inh-2 inconclusive
Oc1ccccc1C1C=C(c2ccc3c(c2)OCO3)NC(c2cccc(F)c2)N1 (stereo not drawn)	POLI inh inconclusive (no result: WRN inhibitor, Pol eta inh-1, POLB inh)
CC(=O)c1cccc(S(=O)(=O)NCCCN2CCOCC2)c1	POLI inh 45µM, Pol kappa inh-1 inconclusive, Pol eta inh-1 20µM (no result: POLB inh) | Pol eta inh-2 76
CCc1ccc(C(=O)c2cn(CC(=O)Nc3ccc(OC)cc3)c3cc4c(cc3c2=O)OCO4)cc1	POLB inh inconclusive (no result: WRN inhibitor)
